From PubChem BioAssay AID687016 (The Scripps Research Institute Molecular Screening Center, 2013)
Several values for one entry are separate records, joined by “and”; a condition that tells them apart may be missing. Identical values can stand only once. The campaign covered roughly 370,000 compounds. About 2,800 (0.76%) were called active. Rule as the data show it: active = inhibition above about 21%; inactive = the rest. What follows is part of a selection rich in actives, with near analogues and random picks from the rest. The source holds several records for some structures; these can differ, active in one and inactive in another.

Target: E3 ubiquitin-protein ligase UHRF1 (Homo sapiens) (UniProt Q96T88)
Sequence (Q96T88 whole entry, looked up, the tested form may be a part): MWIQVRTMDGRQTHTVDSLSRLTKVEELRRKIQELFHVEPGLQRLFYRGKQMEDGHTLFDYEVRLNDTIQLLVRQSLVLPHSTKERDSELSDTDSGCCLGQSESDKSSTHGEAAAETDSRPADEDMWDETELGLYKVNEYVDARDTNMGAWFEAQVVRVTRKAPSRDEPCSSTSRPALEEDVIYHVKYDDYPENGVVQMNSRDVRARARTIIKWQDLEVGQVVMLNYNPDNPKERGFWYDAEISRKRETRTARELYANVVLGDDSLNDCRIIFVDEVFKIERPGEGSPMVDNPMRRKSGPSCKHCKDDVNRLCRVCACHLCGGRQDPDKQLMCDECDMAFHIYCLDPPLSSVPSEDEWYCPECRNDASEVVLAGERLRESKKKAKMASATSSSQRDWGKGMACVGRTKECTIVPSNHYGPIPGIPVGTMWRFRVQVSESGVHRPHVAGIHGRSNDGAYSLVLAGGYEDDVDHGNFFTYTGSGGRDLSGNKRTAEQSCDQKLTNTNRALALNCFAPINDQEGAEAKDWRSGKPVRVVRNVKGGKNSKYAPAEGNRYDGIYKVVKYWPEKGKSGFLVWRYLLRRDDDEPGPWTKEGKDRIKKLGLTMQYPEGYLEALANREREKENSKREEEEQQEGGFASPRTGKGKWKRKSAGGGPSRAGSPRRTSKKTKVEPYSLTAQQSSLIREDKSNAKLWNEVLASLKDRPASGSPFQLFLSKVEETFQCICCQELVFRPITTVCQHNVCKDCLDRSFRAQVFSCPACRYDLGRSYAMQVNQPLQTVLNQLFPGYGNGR
Assay: blockers of UHRF1 binding to methyl-oligo – biochemical, TR-FRET, human UHRF1, single concentration, counter-screen for MBD2 inhibitor project, primary screen (AID 687016);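 also: UHRF1 SRA domain binding a hemimethylated CpG hairpin DNA probe; 0% = median of test compound wells and 100% = reference inhibitor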
Conditions: UHRF1 binding to methylated oligo, at 4.4 µM, stronger effect = higher value

| Structure (SMILES) | inhibition |
| --- | --- |
| Fc1cccc(Cc2c(-c3ccc(Cl)cc3)nc3ccc(Cl)cn23)c1 | 26.5% (active) |
| O=C(NCCc1c[nH]c2ccccc12)OCc1cn(-c2c(F)cccc2F)nn1 | -1.24% (inactive) |
| CCc1cccc(OC2OC(CO)C(O)C(O)C2NC(C)=O)c1 (configuration not stated) | 1.52% (inactive) |
| NC1=CC(=O)C(=O)c2cccnc21 | 21.7% (active) |
| Cc1ccc(CN2CCCCC(NC(=O)C3CCCCC3)C2=O)cc1 (configuration not stated) | -1.14% (inactive) |
| O=C(CN1CCCCCC1)Nc1c(Cl)cc(Cl)cc1Cl | -0.79% (inactive) |
| COc1ccc(C(=O)OCC(=O)c2ccc(C)c(S(=O)(=O)N3CCOCC3)c2)cc1OC | -0.9% (inactive) |
| C[C@H]1Cn2cnc(C(=O)N[C@H](C)c3ccccc3)c2C(=O)N1 | 11.2% (inactive) |
| COC(=O)CN1C(=O)N/C(=C/c2ccc(OC)c(C)c2OC)C1=O | -4.91% (inactive) |
| Fc1cccc(Cc2c(-c3cccc(Cl)c3)nc3ccc(Br)cn23)c1 | 1.63% (inactive) |
| CC(C)CNC(=O)OCc1cn(Cc2ccc(F)cc2)nn1 | 3.53% (inactive) |
| COc1nc(N(C)C)nc(N2CC(=O)N(CCNS(=O)(=O)c3ccc(C)cc3)C2=N)n1 | 22.6% (active) |
| CCCCN1CCN(C(=O)c2ccc3c(c2)NC(=O)C(C)(C)O3)CC1 | 0.61% (inactive) |
| CCCCNS(=O)(=O)c1ccc(S(=O)(=O)n2cnc3ccccc32)cc1 | 20.7% (active) |
| O=C(NC1CCCC1)C1CSCCS(=O)(=O)N1Cc1ccccc1 (configuration not stated) | -0.6% (inactive) |
| CCCCOCCCNC(=O)C[C@H]1C[C@@]2(C(=O)OC)C(=C[C@H](C(C)(C)C)O[C@@H]2C)N(CCc2ccc(OC)c(OC)c2)C1=O | -0.73% (inactive) |
| COC(=O)Cc1c(O)ccn(Cc2cccc(C(F)(F)F)c2)c1=O | -0.17% (inactive) |
| Cc1nc(SCC(=O)NC2CCCCC2C)c(C#N)c(C)c1C (configuration not stated) | 3.02% (inactive) |
| COC(=O)C1CN(Cc2ccc(F)cc2)CCS(=O)(=O)N1Cc1ccc(Cl)cc1 (configuration not stated) | 2.67% (inactive) |
| C=CCN1C(C(=O)OC)CN(Cc2cn(Cc3ccccc3)nn2)CCS1(=O)=O (configuration not stated) | 15.8% (inactive) |
| COCCCN1C(=O)C(CC(=O)NCc2cccs2)CC(C(=O)N2CCOCC2)=C1C (configuration not stated) | 0.04% (inactive) |
| Cc1ccc(S(=O)(=O)NCCC(=O)NNC(=O)C2COc3ccccc3O2)cc1 (configuration not stated) | -3.3% (inactive) |

| Structure (SMILES) | inhibition |
| --- | --- |
| O=C(NC1CCCCN(Cc2cccc(C(F)(F)F)c2)C1=O)c1ccccc1I (configuration not stated) | -2.03% (inactive) |
| COC(=O)[C@]12C[C@H](CC(=O)NCCCN3CCCC3=O)C(=O)N(CCc3ccc(OC)c(OC)c3)C1=C[C@H](COCc1ccccc1)O[C@@H]2C | -1.34% (inactive) |
| Cc1ccnc(-n2sc3ccccc3c2=O)n1 | 21.5% (active) |
| CC(=O)c1cccc(-c2ccc(CN3C(CC(C)C)C(=O)N(Cc4cn(CC5CCCCC5)nn4)CCS3(=O)=O)cc2)c1 (configuration not stated) | 21% (active) |
| O=C(Nc1cc(F)cc(F)c1)OC1CCC12CCC(c1ccccc1)CC2 (configuration not stated) | -0.77% (inactive) |
| CC(NC(=S)NC1CCCCC1)C(c1ccccc1)N1CCOCC1 (configuration not stated) | 0.56% (inactive) |
| C[C@@H]1CN([C@H](C)CO)S(=O)(=O)c2ccc(C#CC3CCCCC3)cc2O[C@H]1CN(C)C(=O)Cc1ccncc1 | 23.8% (active) |
| O=C(c1c[nH]c2ccccc12)N1CCC(Oc2cccnc2)CC1 | -3.48% (inactive) |
| O=C(CCNC(=O)c1ccc([N+](=O)[O-])cc1)NC1CCCCC1 | -0.33% (inactive) |
| CCOC(=O)/C(=N\Nc1cc(Cl)ccc1Cl)N1CCN(C)CC1 | -0.04% (inactive) |
| CC(C)N1CCCCC(NC(=O)c2ccc3ccccc3c2)C1=O (configuration not stated) | -2.66% (inactive) |
| CCCCCCCCCOC1OC(CO)C(O)C(O)C1NC(C)=O (configuration not stated) | 53.3% (active) |
| CC(=O)N1CCCN(C2=Nc3ccccc3Sc3ccccc32)CC1 | 11.8% (inactive) |
| CCS(=O)(=O)Nc1cc(C(=O)OC)ccc1C(=O)OC | -4.74% (inactive) |
| Cc1ccc(Cn2cc(CN3[C@@H](CC(C)C)COc4ccc(Cl)cc4S3(=O)=O)nn2)cc1 | -2.98% (inactive) |
| CCC(O)C1CCN(Cc2cn(-c3ccc(OC)cc3)nc2-c2cccc(F)c2)CC1 (configuration not stated) | 0.5% (inactive) |
| O=C(O)c1ccc(NN=CC2=C(N3CCOCC3)/C(=C/c3ccccc3)CC2)cc1 | 22.5% (active) |
| O=C(CSCc1ccc(Br)cc1)Nc1ccc(S(=O)(=O)N2CCCCCC2)cc1 | -1.33% (inactive) |
| COc1ccc(/C=C2\CC3(OC(C)=O)CCCN2C3)cc1 (configuration not stated) | -2.63% (inactive) |
| Cc1ccc(NC(=O)Cc2cccc(F)c2)c(S(=O)(=O)N2CCOCC2)c1 | 0.9% (inactive) |
| Cc1nn(-c2ccccc2)c(-n2cccc2)c1C(=O)O | 1.78% (inactive) |
| COC(=O)C1CN(CC(C)C)CCS(=O)(=O)N1Cc1ccc(C)cc1 (configuration not stated) | 1.11% (inactive) |

| Structure (SMILES) | inhibition |
| --- | --- |
| CNS(=O)(=O)c1cccc(C(=O)NC2CCCc3ccccc32)c1 (configuration not stated) | -0.54% (inactive) |
| COC(=O)c1ccc2nc(C3CCCCC3)c(Cc3cccc(F)c3)n2c1 | 27.9% (active) |
| CN(CCO)c1cccc2c1S(=O)(=O)N(Cc1cn(Cc3ccc(C(F)(F)F)cc3)nn1)Cc1ccccc1O2 | 1.05% (inactive) |
| CCOC(=O)CSc1nc(N2CCOCC2)c2c(c1C#N)CC(C(C)C)OC2 (configuration not stated) | 1.09% (inactive) |
| O=C(Nc1ccc(N2CCN(C(=O)c3cccs3)CC2)cc1)c1cccnc1Cl | -0.07% (inactive) |
| CN(C)S(=O)(=O)c1cccc(C(=O)N/N=C\c2ccco2)c1 | -2.24% (inactive) |
| COc1ccc(CSc2nnc(-c3cccc(C)c3)n2C)cc1 | 0.25% (inactive) |
| CCCCOc1ccc(C(=O)NCc2ccco2)cc1 | 25% (active) |
| C[C@H]1CCC/C=C/C(=O)c2c(O)cc(O)cc2CC(=O)O1 | 0.98% (inactive) |
| CCN(CC)C(=O)Cn1cc(S(=O)(=O)CC(=O)NCc2ccc3c(c2)OCO3)c2ccccc21 | 22.7% (active) |
| COc1ccc(CN(CCN2CCOCC2)C(=O)c2ccc(C)cc2)cc1OC | -0.61% (inactive) |
| COc1ccc(-n2cc(CNC3CCOCC3)c(-c3cccc(F)c3)n2)cc1 | 21.6% (active) |
| COc1ccccc1Cc1c(-c2ccc(F)cc2)nc2ccc(C)cn12 | 11.5% (inactive) |
| CC(=O)Nc1nonc1-c1nc2ccccc2n1Cc1ccccn1 | 54.5% (active) |
| Cc1cc(=O)[nH]c(SCC(=O)Nc2ccc(Cl)cc2C)n1 | -2.56% (inactive) |
| O=C(NCCCc1ccccc1)C(=O)c1c[nH]c2ccccc12 | -1.59% (inactive) |
| COc1cc(C(=O)OC2CCOC2=O)c([N+](=O)[O-])cc1OC (configuration not stated) | 22.8% (active) |
| C=CCn1c(=S)[nH]c2scc(-c3ccco3)c2c1=O | 42% (active) |
| CCOc1cc(N2CCOCC2)c(OCC)cc1NC(=O)c1cc(C)nc2ccccc12 | 23.5% (active) |
| O=C(CNC(=O)c1ccccc1F)OCC(=O)c1c[nH]c2ccccc12 | -1.49% (inactive) |
| Cc1ccc(NC(=O)OCc2cncs2)cc1 | 49.5% (active) |
| C=CCOc1ccc(/C=C/C(=O)OC(C)C(=O)Nc2ccc(NC(C)=O)cc2)cc1 (configuration not stated) | 0.2% (inactive) |

| Structure (SMILES) | inhibition |
| --- | --- |
| CCOC(=O)[C@]12CCCC3=C1N(CCC3)C(=O)[C@@H](CC(=O)N1CCSCC1)C2 | -0.01% (inactive) |
| COCC(=O)N1CCCC(C(=O)c2ccc(C(F)(F)F)cc2)C1 (configuration not stated) | 2.82% (inactive) |
| CCC(=O)c1c(CC)c2n3c1=CC[C@H]3CC(Br)C=2 (some centres not stated) | 1.95% (inactive) |
| CC(C)(C)OC(=O)NCc1cc(F)ccc1/C=C/S(=O)(=O)NCCc1ccccc1 | 0.11% (inactive) |
| COc1ccc(NC(=O)CSc2nnc(Cc3ccccc3)c(=O)n2N)cc1 | -3.2% (inactive) |
| Cc1c(C=O)n(C)n(-c2ccccc2)c1=O | 25.1% (active) |
| Cc1cc(C(=O)OCC(=O)N2C(C)CCCC2C)c2ccccc2n1 (configuration not stated) | 1.46% (inactive) |
| CCOc1ccc(-n2c(SCC(=O)Nc3cc(C)c(NC(=O)c4ccccc4)cc3OC)nnc2-c2cccc(Cl)c2)cc1 | -1.29% (inactive) |
| CCOc1ccc(NC(=O)c2ccc(NC(=O)CN3C(=O)C(=O)N(CC(C)C)C3=O)cc2)cc1 | 3.55% (inactive) |
| CO/N=C(\C(=O)N[C@@H]1C(=O)N2C(C(=O)O)=C(COC(C)=O)CS[C@H]12)c1csc(N)n1 (stereo in doubt) | 9.54% (inactive) and 0.92% (inactive) and 27.5% (active) |
| Cc1cc(NS(=O)(=O)c2ccc(NC(=O)CSc3nnc(-c4ccc(C(C)(C)C)cc4)n3Cc3ccco3)cc2)nc(C)n1 | -1.86% (inactive) |
| Cc1noc(C)c1NC(=O)Nc1ccc2c(c1)C(=O)N([C@H](C)CO)C[C@H](C)[C@@H](CN(C)C(=O)Nc1ccccc1)O2 | 22.9% (active) |
| CCOC(=O)[C@@]12CCC3=C1N(CCC3)C(=O)[C@H](CC(=O)N1CCN(C(=O)c3ccco3)CC1)C2 | -1.01% (inactive) |
| CCOc1cc2[nH]c(=S)n(CCN3CCCCC3C)c(=O)c2cc1OCC (configuration not stated) | 66% (active) |
| CCOC(=O)CSc1nc(C)cc2c1C(=O)OC2 | -0.04% (inactive) |
| CCCCOCCCNC(=O)C[C@H]1C[C@@]2(C(=O)OC)C(=C[C@H](COCc3ccccc3)O[C@@H]2C)N(Cc2cccc3ccccc23)C1=O | -3.11% (inactive) |
| O=C(CSc1nc2ccccc2s1)N=Nc1c(O)[nH]c2ccccc12 | -3.32% (inactive) |
| Cc1cc2c(cc1C)N(Cc1ccccc1)C1=NCCCN12 | -2.05% (inactive) |
| O=C(C1CCCN1S(=O)(=O)c1ccccc1)N1CCc2ccccc2C1 (configuration not stated) | 1.67% (inactive) |
| COc1ccc(S(=O)(=O)n2cnc3ccccc32)c(C)c1 | 1.22% (inactive) |
| COc1ccc(NC(=O)CN(C)C(=O)c2cc(C)oc2C)cc1 | 0.64% (inactive) |
